Source: PubChem BioAssay (several laboratories)
TIM10 inh: growth inhibitors of isogenic TIM10 control yeast, primary screen, counter-screen for tim10-1 yeast inhibitor project, luminescence, uHTS | AID 463195, 2010 | actives 1.4% (n = 330,000) | S. cerevisiae TIM10 strain growth, BacTiter-Glo luminescence, 24 h | inhibition, % at 10 µM;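 active = inhibition of 40% or more at the single tested concentration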;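 note: wild-type TIM10 isogenic control strain grown at permissive 25 °C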
PfHsp90 yeast 2: growth inhibition of PfHsp90-expressing yeast, primary screen, antimalarial PfHsp90 inhibitor project, S. cerevisiae, BacTiter-Glo luminescence, single point, set 2. BacTiter-Glo ATP, 48 h; yeast lacking PDR1 and PDR3 efflux regulators. inhibition, % at 9.4 µM. actives 0.32% (n = 310,000);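 active = every replicate shows inhibition above about 80%, whatever the replicate mean, limit read from the data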;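 note: 0% = DMSO neutral controls and 100% = 20 µM radicicol positive controls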
tim23-1 inh: growth inhibitors of tim23-1 mutant yeast, primary screen, luminescence, uHTS. inhibition, % at 20 µM. actives 1.3% (n = 330,000). S. cerevisiae tim23-1 growth, BacTiter-Glo luminescence, 24 h;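 active = growth inhibition of the mutant yeast at or above 50%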;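 note: temperature-sensitive mutant grown at 25 °C; plate controls were DMSO-treated mutant yeast for no effect and medium wells lacking yeast for full effect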
tim10-1 inh: growth inhibitors of tim10-1 mutant yeast, primary screen, luminescence, uHTS. AID 463190, 2010. actives 2.2% (n = 330,000). inhibition, % at 20 µM. S. cerevisiae tim10-1 ts strain growth, BacTiter-Glo, 24 h;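 active = inhibition of at least 40%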;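 note: mutant grown at 25 °C; 0% = DMSO wells with yeast and 100% = wells holding no yeast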
V-ATPase pHluor: regulators of yeast V-ATPase proton pumping, primary screen, pHLuorin cytosolic pH fluorescence; actives 0.37% (n = 350,000); AID 504577, 2011; S. cerevisiae; response, % at 10 µM; in the data active = response mostly above about 7.3%, no sharp cut-off; inactive = mostly below about 5.4%; note: actives read high
tim10-1 conf: growth inhibitors of tim10-1 mutant yeast, confirmation, single concentration, luminescence, S. cerevisiae; shares compounds with tim10-1 inh; AID 463213, 2010; S. cerevisiae tim10-1 ts strain growth, BacTiter-Glo, 24 h; actives 56% (n = 7,400); inhibition, % at 20 µM;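 active = inhibition of yeast growth at or above a set limit in either of two repeat tests at 20 µM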;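 note: tim10-1 mutant grown at permissive 25 °C to find synthetic lethal compounds; 0% = DMSO yeast wells and 100% = medium wells without yeast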
Numbers without * were called inactive; / = not tested or not shown; ! = a repeat was not active. This is a sample that favours compounds with a hit; in the whole collection about 3.7% have one here.

SMILES	TIM10 inh	PfHsp90 yeast 2	tim23-1 inh	tim10-1 inh	V-ATPase pHluor	tim10-1 conf
NC(=O)c1ccc(NC(=O)COC(=O)c2ccc(Br)o2)cc1	-2	0	6	-4	1	/
CCSc1cc(C)nc2c(-c3ccccc3)c(C)nn12	7	-1	36	40*	0	17
CCS(=O)(=O)c1nc(S(=O)(=O)c2ccc(C)cc2)c(N2CCC(C)CC2)s1	18	-6	40	38	-5	/
CC(C)c1ccc(NS(=O)(=O)c2ccc(-n3cccn3)cc2)cc1	11	-4	30	45*	5	8
CCOC(=O)C1=NN(c2ccccc2)C(=O)/C1=C\c1ccc(N(C)C)cc1	13	14	24	40*	-6	20
O=C(O)C1=CC[C@@H](c2ccc(Cl)cc2)N(S(=O)(=O)c2ccc(Cl)cc2)[C@H]1c1cccc(Cl)c1	-8	-7	9	40*	1	13
c1ccc(-c2noc(CN3CCN(C(c4ccccc4)c4ccccc4)CC3)n2)cc1	29	-16	19	45*	0	12
Cn1nc(C(=O)OCC(=O)c2ccc(Br)cc2)c2ccccc2c1=O	3	-3	25	-4	2	/
Cc1ccc(-c2c(C)cc3oc(=O)cc(-c4ccccc4)c3c2C)cc1	-7	5	30	3	0	/
COc1cccc(-c2noc(N)c2C#N)c1	31	-11	36	52*	-3	44*
Cc1ccc(C)c(NC(=O)CN2C(=O)NC(CCc3ccccc3)C2=O)c1 (stereo unspecified)	0	11	9	4	0	/
CN(c1ccccc1)S(=O)(=O)c1ccc(NC(=O)c2nc(S(C)(=O)=O)ncc2Cl)cc1	18	-3	26	43*	5	-1
Cc1cc(C)c(C(=O)/C=C/c2cccs2)c(=O)[nH]1	-4	-18	14	14	1	/
Cc1noc(C)c1COc1ccccc1C(=O)N1CCN(c2cccc(C(F)(F)F)c2)CC1	11	0	28	37	0	/
CCC(CC)C(=O)Nc1ccc(Cl)c(Cl)c1	13	-80	33	41*	0	22
O=C(COc1ccc([N+](=O)[O-])cc1)Nc1nc(-c2ccccn2)cs1	0	/	38	42*	0	13
COC(=O)C1=C(C)N(c2ccc(Cl)cc2)/C(=C/c2ccc(O)cc2)C1=O	1	17	7	-3	-2	/
CCCCC(O)(c1ccc(F)cc1)C(CN1CCOCC1)c1ccc(Cl)cc1 (stereo unspecified)	16	-10	27	18	1	/
CCC1(C(=O)OC)NC(c2ccco2)C2C(=O)N(c3ccc(F)cc3)C(=O)C21 (stereo unspecified)	14	-3	16	10	0	/
CC(C)NC(=O)C(=O)Nc1ccc2c(c1)N(S(=O)(=O)c1cccs1)CCC2	26	11	35	43*	0	21
S=c1[nH]nc(-c2ccccc2Br)n1Cc1ccccc1	21	13	29	41*	-1	26
Cc1ccc(Cl)cc1NC(=O)COC(=O)C12CC3CC(CC(C3)C1)C2	40	-11	23	47*!	-1	33*
CCCN(CCC)c1nc2ccccc2nc1C(C#N)C(=O)OCCOC (stereo unspecified)	12	-20	25	24	-16	/
Nc1nc(-c2ccc3ccccc3c2)cs1	35	-3	50	43*	1	10
Cc1sc2ncnc(Sc3ccccc3C(=O)Nc3ccccc3Cl)c2c1C	17	39	35	43*	3	26
SMILES	TIM10 inh	PfHsp90 yeast 2	tim23-1 inh	tim10-1 inh	V-ATPase pHluor	tim10-1 conf
CC(=O)N(c1ccccc1)C(C(=O)c1ccccc1)c1ccccc1 (stereo unspecified)	/	/	/	/	-4	/
C=CCn1c(N)c(C(=O)Nc2ccc(C)c(C)c2)c2nc3ccccc3nc21	15	-1	-30	16	-5	/
Cc1[nH]c2c(ccc3ccccc32)c1C1C(CCN)C1(C)C (stereo unspecified)	29	/	49	45*	-1	33*
CC(C)(C)OC(=O)N[C@@H](Cc1ccccc1)c1nnc(S(=O)(=O)Cc2cccc(F)c2)o1	4	/	23	59*	/	50*
Cc1cc(C(F)(F)F)n2nc(-c3cnn(C)c3C(F)(F)F)c(Br)c2n1	23	11	43	41*	1	30
C(=C\c1ccccc1)/CSc1nnc(-c2ccccc2)n1Cc1ccco1	4	/	38	44*	1	26
Cc1cc(=O)c2c(o1)C(=O)c1occc1C2=O	/	18	/	/	-3	/
COC(=O)C=C1CCC2C3CCC4=CC(=O)CCC4(C)C3C(=O)CC12C (stereo unspecified)	/	6	/	/	-4	/
CN(CC(=O)Nc1ccccc1Cl)C(=O)COC(=O)c1cccs1	2	-10	14	6	7	/
C/C(=N\NC(=O)Cc1csc(N2CCOCC2)n1)c1ccc(Cl)c(Cl)c1	39	6	18	41*	-2	19
CCc1ccc(NC(=S)N(Cc2ccccc2)Cc2ccccn2)cc1	34	/	36	48*	2	35*
Cc1cc(C)cc(NC2=CC(=O)CC(c3ccco3)C2)c1 (stereo unspecified)	-6	/	5	6	-2	/
CCc1ccccc1NC(=O)N1CCc2ccccc2C1	-2	-2	11	10	3	/
COc1ccc2c(c1)CC/C(=C\c1ccc(OC)c(Cn3cccn3)c1)C2=O	6	/	32	23	-4	/
CC(C)(C)NC(=O)NC(=O)COc1ccc(Br)cc1Br	19	-30	48	46*	-4	34*
O=C(c1cc(=O)c2ccccc2o1)N1CCN(c2cccc(Cl)c2)CC1	5	/	26	44*	-3	26
Oc1c(Cl)cc(Cl)cc1CNc1ccc(Br)cn1	17	-17	34	55*	1	63*
CCCCn1c(/N=C/c2c[nH]c3ccccc23)nc2ccccc21	2	18	33	41*	5	22
COc1ccc2nc(SC(C)C(=O)NC3CCCC3)[nH]c2c1 (stereo unspecified)	2	/	10	3	0	/
O=C(NC1CCCCC1)N(c1ccccc1)c1nnc(-c2cccc([N+](=O)[O-])c2)s1	/	/	/	/	-1	/
C=CC(=O)Oc1ccc(N2Cc3ccccc3C2=O)cc1	4	/	21	60*	6	68*
CNC(=O)c1ccc(C)c(NC(=O)C2=C(C)OCCS2)c1	-24	3	-2	-2	3	/
Cc1ccccc1C(=O)N1CCN(c2ccc(NC(=O)c3ccc4c(c3)OCO4)cc2)CC1	11	/	29	44*	-2	29*
CCCCCc1cc(O)c2c(C)cc(=O)oc2c1	15	17	22	19	0	/
